The record followed here is PubChem BioAssay.

Test [1] is described as follows: compounds altering circadian rhythm period length – cell-based, LOPAC library, luminescence reporter (AID 2774).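 Also: values are relative to mean of DMSO wells on each plate.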 To be noted: circadian reporter cells, at 7 µM, actives lie on both sides.
For test [2], the system named is Hepatitis C virus NS3 helicase. The test is described as follows: blockers of NS3h binding to ssDNA – biochemical, fluorescence polarization, LOPAC1280 library, primary screen (AID 687035; in the data active = inhibition above about 37%). To be noted: Purified HCV NS3 helicase, Cy5-dT15 ssDNA binding fluorescence polarization; stronger effect = higher value; concentration not given here.
A short description of test [3]: compounds altering Cy5-DNA-NS3h complex signal – biochemical, LOPAC1280, artefact control for HCV NS3 helicase inhibitor project (AID 687037). To be noted: Cy5-DNA-NS3h complex fluorescence interference counterscreen.
The test system of test [4] is Aerobactin synthetase IucA (Klebsiella pneumoniae, hypervirulent). In words: biochemical IucA inhibition screen of LOPAC library by absorbance (AID 1346212).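 Also: 100% = no compound wells and 0% = no enzyme wells.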 To be noted: IucA enzyme assay, absorbance (OD) readout; stronger effect = lower value;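 tested at 8 µM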.
Test [5] can be described thus: viability loss with induced miR-34 in A549 – imaging, A549 dox-inducible miR-34, nuclei and caspase counts, primary screen (AID 1347080;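 active = compounds whose cell count with miR-34 switched on is under 0.7 times the count with it off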). To be noted: A549 miR-34 inducible, Hoechst nuclei count, 48 h.
Test [6] is described as follows: blockers of cellular phospholipid synthesis – cell-based, LOPAC library, screen 4, primary screen (AID 1347384). To be noted: animal cells, phospholipid biosynthesis inhibition screen; at 10 µM.
Test [7] can be described thus: MELAS cybrid and Rieske KO viability enhancers – cell-based, MELAS cybrids, Rieske KO mouse fibroblasts, CellTiter-Glo, primary screen (AID 1508586;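 active = mean z-score across replicates of 1.96 or higher in either the MELAS or the Rieske mutant cell line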;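 also: z relative to plate mean and SD of compound and empty wells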). To be noted: low glucose.
Test [8] in a line: galactose survival enhancers in mitochondrial complex I cybrids – cell-based, galactose medium, ATP luminescence, primary screen (AID 1645843;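 active = z-score of at least 1.8 in each of two replicates, scored against plate mean and spread of sample wells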;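 also: positive z means more ATP and so rescue of galactose-driven cybrid death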). To be noted: complex I mutant cybrid cells, 72 h, stronger effect = higher value.
A short description of test [9]: compounds altering viability of human ES cells (AID 493140).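 Also: cells exposed to compounds for four days before counting.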 To be noted: human embryonic stem cell survival screen; stronger effect = higher value.
Test [10] is described as follows: viability loss in pontine glioma line – cell-based, SU-DIPG-IV, MIPE4.0, CellTiter-Glo, qHTS, dose response (AID 1347063; cut-off not given, nearly all actives have AC50 up to about 30 µM;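 also: compound exposure lasted 48 hours before the viability readout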). To be noted: CellTiter-Glo ATP luminescence.
Where [11] appears, read: measured here: relative caspase fold change +Dox/-Dox.
Where [12] appears, read: measured here: total cells with miR-34 induction, stronger effect = lower value.
[13] abbreviates: measured here: total cells without miR-34 induction.

“And” between values parts separate entries of the source, which are not always exact repeats. Identical values can stand only once. Inconclusive results are not listed. The source made the active and inactive calls. Unless noted, no rule for the calls is given here.

In the case of `NC(=O)CN1CC(O)CC1=O` (configuration not stated), the period change in [1] was 0.03 h (inactive). The inhibition in test [2] is -2% (inactive). Further, the fluorescence ratio (interference) in [3] was 1 (inactive). Further, in [4], the remaining activity is 115% (inactive). Further, the fold change in test [5] (stronger effect = lower value) is 1.04 (inactive) and 0.877 (inactive); in test [5] (setting [11]), 1.56 and 1.01. The cell count is 10800 and 8840 in test [5] (setting [12]); 10500 and 10100 in test [5] (setting [13]). For the same compound, the compound was called inactive in test [6]. Also, the z-score in test [7] (MELAS cybrid survival, CellTiter-Glo 48 h, stronger effect = higher value) was -0.221 (inactive); in test [7] (Rieske KO mouse fibroblast survival, CellTiter-Glo 72 h), -0.154; in test [8], 0.605 (inactive).

As for `NC(=O)COc1c(F)cc(SCCNS(=O)(=O)c2ccccc2)cc1F`, the period change in test [1] is -0.08 h (inactive). Moreover, in test [2], the inhibition is -2% (inactive). The fluorescence ratio (interference) in [3] is 1 (inactive). In test [4], the remaining activity is 109% (inactive). For the same compound, the values for the fold change in test [5] (stronger effect = lower value) and in [5] (setting [11]) were 0.978 (inactive) and 0.398, respectively. Also, the cell count in test [5] (setting [12]) came out at 9150; in test [5] (setting [13]), 9360. Further, the compound was called inactive in [6]. For the same compound, the z-score in [8] is 0.24 (inactive).

As for `C[N+](C)(C)CCOC(=O)CBr`, the period change in [1] is 0.015 h (inactive). Besides, the inhibition in [2] is -2% (inactive). Further, the fluorescence ratio (interference) in test [3] is 1 (inactive). Moreover, the remaining activity in test [4] was 126% (inactive). For the same compound, the fold change in test [5] (stronger effect = lower value) is 1.01 (inactive); in [5] (setting [11]), 2.27. The cell count in [5] (setting [12]) and in [5] (setting [13]) was 10100 each time. Moreover, the compound was called inactive in test [6]. Moreover, the z-score in [8] was 0.69 (inactive).

Consider `CC(C)Oc1cccnc1N(C)C1CCN(Cc2ccccc2)CC1`, for which the period change in test [1] is 0.225 h (inactive). Further, the inhibition in test [2] is -3% (inactive). The fluorescence ratio (interference) in test [3] is 1 (inactive). For the same compound, the remaining activity in test [4] is 99.8% (inactive). In addition, the fold change is 0.905 (inactive) in [5] (stronger effect = lower value) and 1.08 in test [5] (setting [11]). Also, the cell count in test [5] (setting [12]) is 8620; in test [5] (setting [13]) it was 9520. Further, in test [6], the outcome was inactive. Also, the z-score in [8] was -0.4 (inactive).

Regarding `CC(Cc1ccc(OCC(=O)O)cc1)NCC(O)c1cccc(Cl)c1` (configuration not stated), the period change in test [1] is -0.08 h (inactive). Besides, the inhibition in test [2] was -4% (inactive). Besides, the fluorescence ratio (interference) in [3] was 1 (inactive). For the same compound, the remaining activity in test [4] is 122% (inactive). For the same compound, the fold change in test [5] (stronger effect = lower value) is 1.04 (inactive); in test [5] (setting [11]), 2.14. The cell count was determined as 11000 in test [5] (setting [12]) and 10600 in test [5] (setting [13]). Besides, in test [6], the call was inactive. In test [8], the z-score was 0.62 (inactive).

Regarding `Cc1c(C(=O)c2cccc3ccccc23)c2cccc3c2n1[C@H](CN1CCOCC1)CO3`, the period change in test [1] was -0.065 h (inactive). The survival in [9] was 106 (inactive). Besides, the inhibition in [2] was -8% (inactive). In addition, the fluorescence ratio (interference) in test [3] is 1 (inactive). The remaining activity in [4] was 99.8% (inactive). Besides, in [10], the AC50 was 9.35 µM (active). In addition, the fold change in [5] (stronger effect = lower value) was 0.941 (inactive) and 0.94 (inactive); in [5] (setting [11]) it was 1.39 and 1.17. The cell count in test [5] (setting [12]) is 5730 and 5540; in test [5] (setting [13]), 6090 and 5900.
